Source: PubChem BioAssay
DSG3 Ab inh = human desmoglein-3 autoantibody binding inhibition. P32926. DSG3-coupled beads, scFv-anti-DSG3-GFP binding, flow cytometry; active compounds read low. binding (percent of control), % at 10 µM. actives 0.48% (n = 310,000);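 active = binding more than 3 SD below its plate's average and above zero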;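 note: hits lower antibody fragment binding to DSG3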
MsrA inhibitor = inhibits bovine methionine sulfoxide reductase A; inhibition, % at 15.5 µM; AID 651718; actives 0.75% (n = 360,000); purified bovine MsrA, absorbance read-out; in the data active = inhibition above about 4.5%
NadD inh = blocks S. aureus nicotinate mononucleotide adenylyltransferase; purified NadD enzyme, colorimetric absorbance read-out; inhibition, % at 20 µM; actives 0.78% (n = 360,000); in the data active = inhibition above about 26%
bovine MsrA act = activates bovine MsrA enzyme | actives 0.3% (n = 360,000) | AID 602163 | purified bovine MsrA, absorbance read-out | activation, % at 10.6 µM; in the data active = activation above about 7.5%
DAGLB inh = diacylglycerol lipase beta (human) inhibition; HEK293T DAGLB membrane lysate, EnzChek fluorogenic substrate; actives 0.059% (n = 340,000); inhibition, % at 5.17 µM; Q8NCG7; in the data active = inhibition above about 34%
Target sequence (Q8NCG7 whole entry, looked up): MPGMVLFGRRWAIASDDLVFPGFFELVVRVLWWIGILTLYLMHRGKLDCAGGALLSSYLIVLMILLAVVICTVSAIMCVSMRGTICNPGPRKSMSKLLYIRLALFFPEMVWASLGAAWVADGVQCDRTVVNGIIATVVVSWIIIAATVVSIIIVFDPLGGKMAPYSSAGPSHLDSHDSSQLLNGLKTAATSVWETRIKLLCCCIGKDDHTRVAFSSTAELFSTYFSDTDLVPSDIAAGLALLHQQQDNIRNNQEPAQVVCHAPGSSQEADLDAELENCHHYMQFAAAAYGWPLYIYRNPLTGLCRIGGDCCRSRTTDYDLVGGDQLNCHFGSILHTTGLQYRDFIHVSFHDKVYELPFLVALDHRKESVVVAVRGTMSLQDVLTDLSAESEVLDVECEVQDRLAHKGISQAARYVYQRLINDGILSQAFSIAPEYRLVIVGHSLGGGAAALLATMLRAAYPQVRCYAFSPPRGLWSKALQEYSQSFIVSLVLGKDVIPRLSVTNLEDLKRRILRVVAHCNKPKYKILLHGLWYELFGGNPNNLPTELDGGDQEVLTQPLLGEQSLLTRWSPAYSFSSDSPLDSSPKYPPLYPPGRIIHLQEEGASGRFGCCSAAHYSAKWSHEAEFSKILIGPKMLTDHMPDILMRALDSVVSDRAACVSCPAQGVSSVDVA
rCAG RNA binder = binds r(CAG) RNA repeats; r(CAG) RNA repeat, TO-PRO-1 dye displacement fluorescence; inhibition, % at 3 µM; actives 1.3% (n = 370,000);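 active = inhibition above the plate cutoff, the mean of all test compounds on that plate plus 3 SD, cut at about 35% in these data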;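 note: higher means more dye released from RNA so lower well fluorescence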
rCAG bind conf = r(CAG) RNA repeat binding, confirmation. shares compounds with rCAG RNA binder. TO-PRO-1 dye displacement fluorescence. inhibition, % at 3 µM. actives 70% (n = 4,300). AID 652065;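 active = inhibition above a per-plate cutoff, the mean inhibition of sample wells plus 3 SD, cut at about 35% in these data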;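 note: loss of TO-PRO-1 fluorescence as compound displaces dye from 1x1 AA loop RNA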
dCAG dye counter = DNA CAG dye complex inhibition counter-screen. actives 94% (n = 4,300). d(CAG) DNA oligo TO-PRO-1 dye displacement, fluorescence. inhibition, % at 3 µM. shares compounds with rCAG RNA binder. AID 652068;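 active = inhibition above its plate's cutoff, the mean test-well inhibition plus 3 SD, cut at about 4.8% in these data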;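 note: hits displace the dye from DNA and so lower well fluorescence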
dCAG dye DR = disrupts DNA CAG TO-PRO-1 complex in dose response | DNA CAG/GTC duplex TO-PRO-1 dye displacement fluorescence | IC50, µM | actives 20% (n = 250) | shares compounds with rCAG RNA binder | AID 686960; in the data active = IC50 below about 10 µM
A number is an active result; n = inactive; x = no result shown. Shown are actives, neighbours in structure and some others; about 3.2% of the full set was active somewhere.

SMILES	DSG3 Ab inh	MsrA inhibitor	NadD inh	bovine MsrA act	DAGLB inh	rCAG RNA binder	rCAG bind conf	dCAG dye counter	others
C[C@@H]1ON(C)[C@H]2C[C@H]3c4[nH]c5c(-c6ccccc6F)cccc5c4CCN3C[C@@H]12	x	x	x	x	x	n	x	x
Cc1ccc(C(=O)N/C(=C/c2cn(-c3ccccc3)nc2-c2ccccc2)C(=O)O)cc1	n	n	n	n	n	52	45	12
Cc1cc(-c2n[nH]c(=S)n2N=Cc2cccc(Oc3ccccc3)c2)n[nH]1	x	x	x	x	x	45.7	n	7.9
CCOc1ccc(N2CC(C(=O)Nc3ccc(S(=O)(=O)Nc4ncccn4)cc3)CC2=O)cc1 (stereo unspecified)	n	n	n	n	n	n	x	x
c1ccc(Cn2c(SCC3CCCCC3)nnc2-c2cccnc2)cc1	x	x	x	x	x	n	x	x
O=C(c1ccc(Cl)c(S(=O)(=O)N2CCc3ccccc3C2)c1)N1CCN(c2ccccc2)CC1	n	n	n	n	n	n	x	x
COc1ccc([C@@H]2CC=C(C(=O)O)CN2S(=O)(=O)c2ccc(Cl)cc2)cc1	n	n	n	n	n	n	x	x
C[C@H](NC(=O)c1cc2c([nH]c3ccccc32)c(-c2ccccc2)n1)C(=O)O	n	n	n	n	n	n	x	x
Cc1cc(NS(=O)(=O)c2ccc(NC(=O)c3ccc(Cl)cc3[N+](=O)[O-])cc2)no1	n	n	n	n	n	n	x	x
Cc1ccc(C(c2cc(Cl)c3cccnc3c2O)N2CCN(C)CC2)cc1 (stereo unspecified)	n	x	n	n	n	x	x	x
Cc1ccc(S(=O)(=O)NC(=O)C2(C)CCN2C(=O)Cc2ccc(C(C)(C)C)cc2)cc1 (stereo unspecified)	x	n	n	n	x	43	n	7.2
CCCCNC(=O)c1nc(C2CCN(S(=O)(=O)c3ccc(OC(F)(F)F)cc3)CC2)oc1-c1ccccc1	x	n	x	x	x	n	x	x
CCCCOCCCNC(=O)C[C@@H]1C[C@@]2(C(=O)OC)CC(C)(C)CC=C2N(Cc2ccco2)C1=O	x	n	x	x	x	n	x	x
COc1ccc(Cc2nnc(SCC(=O)Nc3c(C)cccc3C)[nH]c2=O)cc1	n	n	n	n	n	n	x	x
CCOC(=O)c1nnn(-c2nonc2N)c1COc1ccccc1	n	n	n	n	n	n	x	x
COC(=O)[C@]12C[C@H](CC(=O)N3CCSCC3)C(=O)N(Cc3cccc4ccccc34)C1=C[C@H](COCc1ccccc1)O[C@@H]2C	x	x	x	x	x	n	x	x
C#CCCN([C@H](C(=O)OC)C(C)CC)S(=O)(=O)c1ccccc1Br (stereo partly specified)	x	x	x	x	x	n	x	x
O=C(CCCN1C(=O)/C(=C\c2ccccc2)SC1=S)Nc1ccc(O)cc1C(=O)O	x	n	n	n	n	80.4	67.9	32.3
O=C(O)C1=CC[C@@H](c2ccc(Cl)cc2)N(S(=O)(=O)c2ccc(Cl)cc2)[C@H]1c1ccc(F)cc1	n	n	n	n	n	70	68	30
O=c1c2cc3cc(Cl)ccc3nc2ncn1CCc1ccc(O)cc1	x	x	x	x	x	n	x	x
CCCS(=O)(=O)c1c(S(=O)(=O)CCC)c2c3ccccc3ccn2c1C(N)=O	n	n	n	n	n	n	x	x
O=C1NC(=O)/C(=C/c2ccccc2OCc2ccccc2)S1	n	n	n	n	n	67.1	60.2	15.6
CCCc1cc(=O)oc2cc(C)cc(OCC(=O)N[C@@H](CSCc3ccccc3)C(=O)O)c12	n	n	n	n	n	62	50	13
CCOc1ccc(/C=C(\C(=O)O)c2ccc(S(=O)(=O)N3CCOCC3)s2)cc1OC	n	n	n	n	n	n	x	x
CC1(C(=O)NS(=O)(=O)c2ccc(Cl)s2)CCN1C(=O)c1ccccc1CCc1ccccc1 (stereo unspecified)	x	n	n	n	x	71	72	31	dCAG dye DR=3
SMILES	DSG3 Ab inh	MsrA inhibitor	NadD inh	bovine MsrA act	DAGLB inh	rCAG RNA binder	rCAG bind conf	dCAG dye counter	others
O=C(O)c1c2c(nc3ccc(S(=O)(=O)N4CCC(C(=O)NCc5ccc(Cl)cc5)CC4)cc13)CCCC2	x	n	n	n	n	42	40	13
Cc1ccc(CSc2nnc(-c3cccc(S(=O)(=O)N4CCOCC4)c3)n2CC(C)C)cc1	n	n	n	n	n	49	n	n
COc1ccccc1-c1nnc2n1N=C(c1ccc3c(c1)OCO3)CS2	x	x	x	x	x	n	x	x
CC(C)C(=O)N1CC[C@H]2[C@H](CCCN2Cc2ccccc2)C1	x	x	x	x	x	n	x	x
CCc1ccc([C@H]2C(C(=O)O)=C[C@@H](C(C)(C)C)N2S(=O)(=O)c2ccc(C)cc2)cc1	n	n	n	n	n	51.6	49.2	17.8
Fc1ccc(-c2nc3ccc(Br)cn3c2Cc2ccccc2C(F)(F)F)cc1	x	n	n	n	x	51	n	n
Cc1cccc(NC(=O)COC(=O)CN2C(=O)c3ccccc3C2=O)c1C	n	n	n	n	n	n	x	x
CC(=O)Nc1ccc(S(=O)(=O)Nc2nc3ccccc3nc2Nc2ccc(N)cc2)cc1	n	n	n	n	n	42	n	11
COc1ccc(CN2C[C@]3(C=C4CCCCC4n4c(=O)n(-c5ccccc5)c(=O)n43)N=C2NC(=O)c2ccccc2)c(OC)c1 (stereo partly specified)	x	x	x	x	x	52	50	21
COC(=O)[C@]12C[C@H](CC(=O)NCCC(C)C)C(=O)N(Cc3ccc(Cl)cc3Cl)C1=C[C@H](C(C)C)O[C@@H]2C1CC1	x	x	x	x	x	n	x	x
COc1ccc([C@@H]2CC=C(C(=O)O)[C@H](c3ccc(Cl)cc3)N2S(=O)(=O)c2ccc(Cl)cc2)cc1	n	n	n	n	n	59	74	38
Cc1sc(NC(=O)CSc2nc(O)cc(=O)[nH]2)nc1-c1ccccc1	n	n	n	n	n	n	x	x
CC(C)=CCC/C(C)=C/Cc1c(O)ccc(C(=O)/C=C/c2ccc(O)cc2)c1O	x	n	n	n	n	67.6	39.3	23.7
Cc1ccc(N2CC(C(=O)Nc3ccc(S(=O)(=O)Nc4nccs4)cc3)CC2=O)cc1 (stereo unspecified)	n	n	n	n	n	36	n	6.7
C=CCN1[C@@H](C)COc2cc(N3CCSCC3)ccc2S1(=O)=O	x	x	x	x	x	n	x	x
COc1ccc(OC)c(S(=O)(=O)N2CCC(C(=O)N3CCN(C4CCCCC4)CC3)CC2)c1	x	x	x	x	x	n	x	x
